Data reported in PubChem BioAssay (Tox21).
Inconclusive results are not listed. The source made the active and inactive calls. Unless noted, the call rests on the fitted dose curve.

Tests used:
[1] = Nuclear factor erythroid 2-related factor 2/antioxidant responsive element (Nrf2/ARE) small molecule agonists: qHTS cell viability counter screen in human keratinocytes (AID 1919968; active means well fitted curve in the direction sought with a large enough effect in the repeat runs; an effect the other way counts as inactive or inconclusive; further: nearly all actives have a fitted effect of over 55% in size; further: potency means the concentration at half of the fitted maximal effect)
How it was run: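 Seed 1,500 KeratinoSens cells per well, then incubate 5 h at 37 C/5% CO2. Add compounds in DMSO and incubate 23 h. Add CellTiter-Fluor, wait 1 h and read fluorescence.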

[2] = Nuclear factor erythroid 2-related factor 2/antioxidant responsive element (Nrf2/ARE) small molecule agonists: luciferase reporter gene qHTS assay in human keratinocytes (AID 1919969); further: nearly all actives have a fitted effect of over 35% in size; further: potency means the concentration at half of the fitted maximal effect
[3] = biological target: Gonadotropin-releasing hormone receptor (Homo sapiens) (UniProt P30968); assay: Human gonadotropin-releasing hormone receptor (GnRHR) small molecule agonists, calcium flux assay in GnRHR-HEK293 cells (AID 1920063); further: nearly all actives have a fitted effect of over 35% in size
Gonadotropin-releasing hormone receptor (Homo sapiens), sequence (P30968 whole entry, looked up): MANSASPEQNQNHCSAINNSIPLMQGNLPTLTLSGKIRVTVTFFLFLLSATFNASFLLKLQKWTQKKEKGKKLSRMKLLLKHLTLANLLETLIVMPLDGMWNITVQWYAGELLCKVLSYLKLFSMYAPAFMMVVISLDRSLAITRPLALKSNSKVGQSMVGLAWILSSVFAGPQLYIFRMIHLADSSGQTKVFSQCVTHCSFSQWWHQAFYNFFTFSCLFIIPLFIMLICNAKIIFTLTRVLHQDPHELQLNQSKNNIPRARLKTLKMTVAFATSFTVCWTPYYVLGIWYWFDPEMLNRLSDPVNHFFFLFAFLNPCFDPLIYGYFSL
How it was run: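 Cells: HEK293 stably expressing human GnRHR. Steps: overnight (18 h) culture, 1 h calcium dye loading at 37 C, compound addition, kinetic fluorescence read at 480/540 nm. Each compound tested at 15 concentrations in triplicate.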

[4] = biological target: KiSS-1 receptor (Homo sapiens) (UniProt Q969F8); assay: Human kisspeptin (KISS1R) small molecule agonists, calcium flux assay in KISS1R-HEK293 cells (AID 1920064; active means well fitted curve in the direction sought with a large enough effect in the repeat runs; an effect the other way counts as inactive or inconclusive)
KiSS-1 receptor (Homo sapiens), sequence (Q969F8 whole entry, looked up): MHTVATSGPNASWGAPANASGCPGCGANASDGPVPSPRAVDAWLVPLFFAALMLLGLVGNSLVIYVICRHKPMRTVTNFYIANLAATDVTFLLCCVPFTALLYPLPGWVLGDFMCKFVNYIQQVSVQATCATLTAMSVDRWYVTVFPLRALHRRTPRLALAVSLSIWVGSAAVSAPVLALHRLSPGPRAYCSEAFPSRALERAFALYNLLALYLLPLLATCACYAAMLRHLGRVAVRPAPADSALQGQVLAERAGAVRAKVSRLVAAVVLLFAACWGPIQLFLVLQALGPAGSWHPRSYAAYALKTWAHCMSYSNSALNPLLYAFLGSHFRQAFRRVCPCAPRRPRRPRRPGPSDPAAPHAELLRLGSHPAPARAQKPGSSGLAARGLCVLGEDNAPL
How it was run: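 Cells plated and incubated 18 h; dye added, 1 h at 37 C; compounds in DMSO pinned in; signal read at 480/540 nm every second for 3 min. Each compound tested at 15 concentrations in triplicate.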

[5] = G protein-coupled receptor (GPCR) small molecule agonists, calcium flux assay: HEK293 wild type cell line counter screen (AID 1920065)
How it was run: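 Counter-screen of the Tox21 10K library for non-specific calcium release: dye-loaded cells received compounds in DMSO and were monitored by kinetic fluorescence (480/540 nm, 3 min). Fifteen concentrations, run in triplicate.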

[6] = p53 small molecule agonists, cell-based qHTS assay with rat liver microsomes: qHTS cell viability counter screen (AID 1963580); further: nearly all actives have a fitted effect of over 45% in size
How it was run: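 In HCT-116 cells carrying a p53 response element-bla reporter, compounds were metabolically activated in situ by rat liver microsomes with NADPH over 16 h. Cell ATP content then served as the cytotoxicity measure.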

[7] = p53 small molecule agonists, cell-based qHTS assay: qHTS cell viability counter screen (AID 1963581); further: nearly all actives have a fitted effect of over 45% in size; further: potency means the concentration at half of the fitted maximal effect
How it was run: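 Cells: HCT-116 with p53 response element-driven beta-lactamase. Treatment: 16 h, 37 C, compounds in DMSO. Read: CellTiter-Glo luminescence after 30 min RT.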

[8] = biological target: 5-hydroxytryptamine receptor 2A (Homo sapiens) (UniProt P28223); assay: 5-hydroxytryptamine receptor 2A (HTR2A) small molecule antagonists, cell-based qHTS assay (AID 1963586); further: nearly all actives have a fitted effect of over 45% in size; further: potency means the concentration at half of the fitted maximal effect
5-hydroxytryptamine receptor 2A (Homo sapiens), sequence (P28223 whole entry, looked up): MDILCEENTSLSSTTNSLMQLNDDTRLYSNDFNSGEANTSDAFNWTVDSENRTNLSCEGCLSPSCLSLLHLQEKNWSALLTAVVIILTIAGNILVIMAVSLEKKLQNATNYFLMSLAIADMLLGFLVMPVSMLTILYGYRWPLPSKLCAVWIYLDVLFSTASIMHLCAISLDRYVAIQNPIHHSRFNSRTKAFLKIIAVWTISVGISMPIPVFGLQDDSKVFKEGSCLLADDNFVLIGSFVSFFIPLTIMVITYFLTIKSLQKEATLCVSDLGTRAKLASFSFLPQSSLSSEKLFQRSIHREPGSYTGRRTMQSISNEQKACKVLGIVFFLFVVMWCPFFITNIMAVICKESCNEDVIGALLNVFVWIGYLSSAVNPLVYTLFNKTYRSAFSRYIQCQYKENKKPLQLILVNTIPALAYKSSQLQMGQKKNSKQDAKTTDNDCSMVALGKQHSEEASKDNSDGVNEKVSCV
How it was run: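 Antagonist-mode intracellular calcium assay: DOI (4 nM) added after 5 min compound pre-incubation at room temperature to dye-loaded HTR2A-CHO cells. Fluorescence followed for 3 min, sampled every second.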

[9] = biological target: 5-hydroxytryptamine receptor 2A (Homo sapiens) (UniProt P28223); assay: 5-hydroxytryptamine receptor 2A (HTR2A) small molecule agonists, cell-based qHTS assay (AID 1963587); further: nearly all actives have a fitted effect of over 30% in size
How it was run: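 HTR2A-CHO cells, plated 18 h at 37 C/5% CO2, dye-loaded 1 h at 37 C; compounds in DMSO added by pin tool (agonist mode). Intracellular calcium flux read as kinetic fluorescence on FDSS over 2 min at 1 s intervals.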

[10] = biological target: Muscarinic acetylcholine receptor M1 (Homo sapiens) (UniProt P11229); assay: Cholinergic receptor muscarinic 1 (CHRM1) small molecule antagonists, cell-based qHTS assay (AID 1963588); further: nearly all actives have a fitted effect of over 40% in size
Muscarinic acetylcholine receptor M1 (Homo sapiens), sequence (P11229 whole entry, looked up): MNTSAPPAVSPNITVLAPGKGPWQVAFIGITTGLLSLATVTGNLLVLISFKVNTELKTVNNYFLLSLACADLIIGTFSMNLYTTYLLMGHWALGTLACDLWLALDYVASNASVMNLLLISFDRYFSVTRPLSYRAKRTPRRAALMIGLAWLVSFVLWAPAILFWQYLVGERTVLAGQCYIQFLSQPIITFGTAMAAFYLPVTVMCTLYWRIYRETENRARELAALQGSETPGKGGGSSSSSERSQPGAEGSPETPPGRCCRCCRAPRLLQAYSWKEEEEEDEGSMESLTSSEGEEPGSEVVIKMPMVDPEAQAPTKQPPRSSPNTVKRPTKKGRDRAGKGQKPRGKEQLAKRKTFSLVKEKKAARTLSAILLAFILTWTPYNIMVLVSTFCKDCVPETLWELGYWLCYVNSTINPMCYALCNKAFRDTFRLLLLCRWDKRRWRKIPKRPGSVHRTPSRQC
How it was run: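 CHRM1-CHO calcium-flux assay, antagonist mode. Cells were seeded 18 h, dye-loaded 1 h at 37 C and given compound for 5 min at RT, then acetylcholine was added at 50nM. FDSS fluorescence was read 3 min; 15 concentrations, three runs.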

[11] = biological target: Muscarinic acetylcholine receptor M1 (Homo sapiens) (UniProt P11229); assay: Cholinergic receptor muscarinic 1 (CHRM1) small molecule agonists, cell-based qHTS assay (AID 1963589); further: nearly all actives have a fitted effect of over 35% in size
How it was run: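 Agonist-mode qHTS in CHO cells stably carrying human muscarinic M1. Intracellular calcium is tracked by fluorescence every second after compound transfer; each compound runs at 15 concentrations in three independent runs.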

[12] = cAMP Responsive Elements (CRE) small molecule agonists, cell-based qHTS assay (AID 1963590)
How it was run: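 Agonist mode qHTS in CRE-bla HEK 293T cells: compounds dosed from DMSO for 3 h at 37 C/5% CO2, followed by LiveBLAzer B/G FRET substrate for 2 h at room temperature.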

[13] = cAMP Responsive Elements (CRE) small molecule antagonists, cell-based qHTS assay (AID 1963591; active means well fitted inhibition curve with a large enough effect in the signal ratio in the repeat runs, not every such curve was filed as active; the % refers to the signal ratio)
How it was run: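 Antagonist mode: test compounds are co-incubated with the adenylyl cyclase activator NKH477 (0.25 uM final) on CRE-bla HEK293T cells for 3 h at 37 °C, followed by LiveBLAzer substrate loading.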

[14] = biological target: Beta-2 adrenergic receptor (Homo sapiens) (UniProt P07550); assay: Adrenergic beta2 receptor (ADRB2) small molecule antagonists, cell-based qHTS assay (AID 1963592); further: series mostly up to about 92 µM; nearly all actives have a fitted effect of over 50% in size
Beta-2 adrenergic receptor (Homo sapiens), sequence (P07550 whole entry, looked up): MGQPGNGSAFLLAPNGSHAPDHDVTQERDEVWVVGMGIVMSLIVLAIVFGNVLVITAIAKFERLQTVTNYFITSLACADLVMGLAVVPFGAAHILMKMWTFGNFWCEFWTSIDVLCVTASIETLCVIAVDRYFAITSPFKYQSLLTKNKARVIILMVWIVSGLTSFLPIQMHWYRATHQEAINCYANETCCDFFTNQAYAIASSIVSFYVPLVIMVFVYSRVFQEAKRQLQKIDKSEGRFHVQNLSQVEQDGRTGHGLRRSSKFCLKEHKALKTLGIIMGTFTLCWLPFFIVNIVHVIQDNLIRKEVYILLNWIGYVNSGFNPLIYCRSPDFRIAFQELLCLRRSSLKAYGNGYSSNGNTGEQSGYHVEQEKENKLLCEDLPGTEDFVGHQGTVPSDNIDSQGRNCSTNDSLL
How it was run: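 Cells (CHO, stable ADRB2 overexpression) incubated 18-20hr at 37C; compounds added from DMSO; agonist mix (1nM isoproterenol, 100uM IBMX, 25uM Ro-20-1724) added; 0.5hr RT; d2-cAMP and anti-cAMP-cryptate added; 1hr RT; 665/615 nm read.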

[15] = biological target: D(2) dopamine receptor (Homo sapiens) (UniProt P14416); assay: Dopamine D2 receptor (DRD2) small molecule agonists, cell-based qHTS assay (AID 1963594); further: nearly all actives have a fitted effect of over 35% in size
D(2) dopamine receptor (Homo sapiens), sequence (P14416 whole entry, looked up): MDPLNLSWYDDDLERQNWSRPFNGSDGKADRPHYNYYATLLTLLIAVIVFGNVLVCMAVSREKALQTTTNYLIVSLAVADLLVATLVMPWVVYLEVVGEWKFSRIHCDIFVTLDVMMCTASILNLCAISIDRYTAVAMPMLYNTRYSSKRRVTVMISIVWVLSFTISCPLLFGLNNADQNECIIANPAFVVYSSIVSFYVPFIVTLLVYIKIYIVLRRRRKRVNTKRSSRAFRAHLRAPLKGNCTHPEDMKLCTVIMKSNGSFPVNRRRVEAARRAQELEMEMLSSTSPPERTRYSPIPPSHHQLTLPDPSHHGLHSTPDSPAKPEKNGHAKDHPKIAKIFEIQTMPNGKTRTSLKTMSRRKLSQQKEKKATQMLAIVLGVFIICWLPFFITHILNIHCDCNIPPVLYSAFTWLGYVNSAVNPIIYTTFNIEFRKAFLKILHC
How it was run: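 HEK293 cells stably expressing DRD2 were cultured 24 h at 37 C, then given Ro20-1724 (0.1 mM final) and compounds for 10 min at room temperature. NKH477 (200nM) was then added for 30 min. cAMP was read by HTRF.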

[16] = biological target: D(2) dopamine receptor (Homo sapiens) (UniProt P14416); assay: Dopamine D2 receptor (DRD2) small molecule antagonists, cell-based qHTS assay (AID 1963595; active means well fitted inhibition curve with a large enough effect in the signal ratio in the repeat runs, with a control signal flat; the % refers to the signal ratio)
How it was run: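 Human DRD2 antagonist qHTS measuring cAMP by HTRF. The cells are exposed to compound for 10 min, then to NKH477 (200 nM) and quinpirole (12 nM) for 30 min at RT, with Ro20-1724 (0.1 mM) present throughout.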

[17] = biological target: Beta-2 adrenergic receptor (Homo sapiens) (UniProt P07550); assay: Adrenergic beta2 receptor (ADRB2) small molecule agonists, cell-based qHTS assay (AID 1963593);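 further: CHO cells stably overexpressing human ADRB2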
How it was run: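 CHO cells stably over-expressing ADRB2 were plated overnight at 37C, then dosed with compounds plus a stimulation mix containing 100uM IBMX and 25uM Ro-20-1724 for 0.5hr at room temperature. cAMP was measured by HTRF competition, 1hr.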

[18] = p53 small molecule agonists, cell-based qHTS assay (AID 1963582; active means well fitted activation curve with a large enough effect in the signal ratio in the repeat runs, not every such curve was filed as active; the % refers to the signal ratio)
How it was run: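 Quantitative HTS in p53RE-bla cells: after a 5 h settling period, compounds delivered in DMSO were left on cells for 16 h at 37 C, and reporter induction was measured as fluorescence following 2 h substrate loading.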
On the % scale 0 is the no-effect control and ±100 the full control effect.

O=C1CCCN1C1CCCCC1
inactive: Potency [1] | Potency [2] | Potency [3] | Potency [4] | Potency [5] | Potency [6] | Potency [7] | Potency [8] | Potency [9] | Potency [10] | Potency [11] | Potency [12] | Potency [13] | Potency [14] | Potency [15] | Potency [16]

Cc1cccc(NC(=S)N(C)C)c1
inactive: Potency [1] | Potency [2] | Potency [3] | Potency [4] | Potency [5] | Potency [6] | Potency [7] | Potency [8] | Potency [9] | Potency [10] | Potency [11] | Potency [12] | Potency [14] | Potency [17] | Potency [15] | Potency [16]

Cc1nccn1-c1ccc(Sc2cccc(C3(C(N)=O)CCOCC3)c2)cc1
inactive: Potency [1] | Potency [2] | Potency [3] | Potency [4] | Potency [5] | Potency [6] | Potency [7] | Potency [8] | Potency [9] | Potency [11] | Potency [14] | Potency [17] | Potency [15]

C=C1C(C)(C)[C@@]2(Cl)C(Cl)[C@]1(Cl)C(Cl)(Cl)C2(Cl)Cl (some centres not stated)
active: Potency [1] 47.7 µM | Potency [2] 9.51 µM | Potency [7] 40 µM
inactive: Potency [3] | Potency [4] | Potency [5] | Potency [6] | Potency [8] | Potency [9] | Potency [10] | Potency [11] | Potency [14] | Potency [15] | Potency [16]

Clc1ccc2nsnc2c1NC1=NCCN1
inactive: Potency [1] | Potency [2] | Potency [3] | Potency [4] | Potency [5] | Potency [6] | Potency [7] | Potency [8] | Potency [9] | Potency [10] | Potency [11] | Potency [12] | Potency [13] | Potency [14] | Potency [17] | Potency [15] | Potency [16]

C=C(C)CS(=O)(=O)O
inactive: Potency [1] | Potency [2] | Potency [3] | Potency [4] | Potency [5] | Potency [6] | Potency [7] | Potency [8] | Potency [9] | Potency [10] | Potency [11] | Potency [12] | Potency [13] | Potency [14] | Potency [16]

COc1cc(N)ccc1C
inactive: Potency [1] | Potency [2] | Potency [3] | Potency [4] | Potency [5] | Potency [6] | Potency [7] | Potency [8] | Potency [9] | Potency [10] | Potency [11] | Potency [12] | Potency [13] | Potency [14] | Potency [15] | Potency [16]

CC(=O)Nc1ccc(OC(=O)c2ccccc2OC(C)=O)cc1
inactive: Potency [1] | Potency [2] | Potency [3] | Potency [4] | Potency [5] | Potency [6] | Potency [7] | Potency [8] | Potency [9] | Potency [10] | Potency [11] | Potency [12] | Potency [13] | Potency [14] | Potency [17] | Potency [15] | Potency [16]

CC(=O)OCC1=C(C(=O)O)N2C(=O)[C@@H](NC(=O)CSc3ccncc3)[C@H]2SC1
inactive: Potency [1] | Potency [2] | Potency [3] | Potency [4] | Potency [5] | Potency [6] | Potency [7] | Potency [8] | Potency [9] | Potency [10] | Potency [11] | Potency [12] | Potency [13] | Potency [14] | Potency [17] | Potency [15] | Potency [16]

CNCc1cc(F)ccc1Oc1ccc(Cl)c(Cl)c1
inactive: Potency [2] | Potency [3] | Potency [4] | Potency [5] | Potency [6] | Potency [7] | Potency [18] | Potency [11] | Potency [12] | Potency [14] | Potency [17]
active: Potency [1] 27.3 µM | Potency [8] 0.266 µM

C=CCCCCCCCCCCCCCC
inactive: activity change, negative = cytotoxicity [1] 5.7% [at 19 µM] | activity, positive = activation [2] -0.484% [at 19 µM] | activity change [3] 0.565% [at 11.8 µM, stronger effect = higher value] | activation [4] -0.0025% [at 15.8 µM] | activation [5] 0.0173% [at 11.8 µM] | activity change, negative = cytotoxicity [6] -3.36% [at 13.5 µM] | activity change, negative = cytotoxicity [7] -15.7% [at 13.5 µM] | activity, negative = inhibition [8] 4.99% [at 12.7 µM] | activation [9] 4.53% [at 15.9 µM] | activity, negative = inhibition [10] -25.1% [at 12.6 µM] | activation [11] -0.058% [at 15.8 µM] | activation [12] -0.128% [at 19 µM] | activity change, negative = inhibition [13] -3.11% [at 18.9 µM] | activity change, negative = inhibition [14] 8.54% [at 19 µM] | activation [15] -4.33% [at 19 µM] | activity change, negative = inhibition [16] -4.22% [at 18.9 µM]

CCCCCCCCC(CO)CCCCCC (configuration not stated)
inactive: Potency [1] | Potency [2] | Potency [3] | Potency [4] | Potency [5] | Potency [6] | Potency [7] | Potency [8] | Potency [9] | Potency [10] | Potency [11] | Potency [12] | Potency [13] | Potency [14] | Potency [17] | Potency [15] | Potency [16]
